Reference: PubChem BioAssay AID932 (The Scripps Research Institute Molecular Screening Center, 2007)
The whole screen tested about 200,000 compounds, of which about 5,100 (2.5%) were called active.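 How the source made its calls: active means activation above the screen-wide mean activation plus 3 SD (cut at about 130% in these data); inactive means the rest.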 The sample as a whole holds a higher share of actives than the screen did.

Experiment: STAT1 signaling activators, primary screen, cell-based, HTS, luciferase reporter (AID 932);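 further: raw ratio to IFN-gamma control signal so 100% means no change and 0% no light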
Settings: NIH 3T3 STAT1-luciferase reporter, IFN-gamma, luminescence; at 5.5 µM; hits give high values; 100% = IFN-gamma alone, no compound

SMILES	activation (% of control)
CCOC(=O)C1CCCN(C(=O)COc2ccc(N(C)S(=O)(=O)c3ccc(C)cc3)cc2)C1 (configuration not stated)	102% (inactive)
CCn1c(CSCc2c(Cl)cccc2Cl)n[nH]c1=S	98.8% (inactive)
CCc1ccccc1NC(=O)CSc1nnc(-c2ccncc2)o1	99.3% (inactive)
CNC(=S)N/N=C/c1ccc(OCc2ccccc2)c(Br)c1	119% (inactive)
Cc1cccc(NC(=S)N(CCN(C)C)C(C)c2ccco2)c1 (configuration not stated)	97.6% (inactive)
COc1ccc(C2CC(c3cccs3)Nc3nnnn32)cc1 (configuration not stated)	87.6% (inactive)
O=C1CSC(c2ccccc2)N1c1nc(-c2ccc(Cl)cc2Cl)cs1 (configuration not stated)	102% (inactive)
Cc1[nH]n(-c2ccccc2)c(=O)c1/C=N/NC(=O)c1ccoc1C	155% (active)
Cc1csc(NC(=O)Nc2ccccc2[N+](=O)[O-])n1	133% (active)
COc1ccc(S(=O)(=O)NCC2CCCN(C(=O)c3occc3C)C2)cc1 (configuration not stated)	96.8% (inactive)
Cc1cccc(NC(=O)Nc2nnc(-c3ccccc3)o2)c1	99.5% (inactive)
COc1ccc(C(=O)CSc2nnnn2C)c(OC)c1	107% (inactive)
O=C(Cn1ncc(N2CCCC2)c(Br)c1=O)c1ccc(Cl)cc1	130% (active)
CC(=O)c1sc(N/N=C\c2ccc(C)cc2)nc1C	166% (active)
CCOCCCNC(=O)C(NC(=O)Cc1c[nH]c2ccccc12)c1ccc(OC)cc1 (configuration not stated)	87.9% (inactive)
CC(=O)c1cccc(CN2CCC(CO)(Cc3ccccc3)CC2)c1	96% (inactive)
COc1cc(-c2cc(C(=O)OCC(=O)Nc3ccc4c(c3)OCO4)c3ccccc3n2)cc(OC)c1OC	91.2% (inactive)
O=C(N/N=C/c1ccc2c(c1)OCO2)C(=O)N1CCCC1	132% (active)
O=C(NC(=S)Nc1cccc(-c2ccc(CO)o2)c1)c1cccs1	93.4% (inactive)
COCCn1c(N)c(N(Cc2ccccc2)C(=O)C2CCCCC2)c(=O)[nH]c1=O	98% (inactive)
CCc1ccc(NC(=O)N2CCN(c3ccccc3)CC2)cc1	109% (inactive)
Cc1ccc(C)c2[nH]c(=O)c(CCNC(=O)c3cccs3)cc12	102% (inactive)
NC(=O)N1CCc2ccccc21	98.2% (inactive)
Cc1ccc(NC(=O)CCOc2ccccc2)cc1S(=O)(=O)Nc1ccccc1Cl	98.8% (inactive)
CN(C)S(=O)(=O)N1CCN(c2ccc([N+](=O)[O-])cc2)CC1	110% (inactive)
CCOc1ccc2nc(NCCNS(=O)(=O)c3ccccc3)c(C#N)cc2c1	102% (inactive)

SMILES	activation (% of control)
CC1COc2ccccc2N1C(=O)c1cccnc1Cl (configuration not stated)	98.3% (inactive)
O=C(OCC#CCSc1nnc(-c2ccncc2)o1)c1sc2ccccc2c1Cl	100% (inactive)
CCn1nnnc1SCC(=O)c1ccc(C)cc1C	145% (active)
CCCC(=O)Nc1nnc(-c2ccccc2)o1	103% (inactive)
Cc1ccccc1Nc1nc(N)nc(CSc2ccccc2)n1	183% (active)
COCCNC(=O)C(OC(=O)c1cccs1)c1ccc(F)cc1 (configuration not stated)	93.1% (inactive)
CCOC(=O)Cc1csc(NC(=O)COc2ccc3c(C)cc(=O)oc3c2)n1	102% (inactive)
CN(C)c1ccnc2sc3c(=O)n(Cc4ccccc4)cnc3c12	78.3% (inactive)
CC(=O)NCC(=O)N1CCCC(C(=O)c2ccc3c4c(cccc24)CC3)C1 (configuration not stated)	99.2% (inactive)
COc1ccccc1-n1c(=S)[nH]c2c(sc(=S)n2-c2ccc(C)cc2C)c1=O	97.7% (inactive)
Cc1cccc2c1N(CCOc1ccccc1)C(=O)C2=O	99% (inactive)
CCN1CCN(C(C(=O)NC2CCCC2)c2cc3c(cc2[N+](=O)[O-])OCO3)CC1 (configuration not stated)	107% (inactive)
CCOc1ccc2nc(/N=C/c3nc(-c4ccccc4)oc3O)sc2c1	104% (inactive)
CO/N=C(\N)c1ccc([N+](=O)[O-])cc1	97.7% (inactive)
COc1cc(S(=O)(=O)N2CCOCC2)ccc1NC(=O)COc1ccc(N(C)S(=O)(=O)c2ccc(C)cc2)cc1	88.9% (inactive)
Nc1nc(-c2sc3nc4c(cc3c2N)CCCC4)nc(N2CCOCC2)n1	153% (active)
O=C(CSc1ccc(-c2cccs2)nn1)Nc1ccccc1F	104% (inactive)
CCCCOc1ccc(-c2nnc(-c3ccco3)o2)cc1	130% (active)
CCNC(=S)NNC(=O)C1CCN(Cc2ccccc2)CC1	90.4% (inactive)
O=C(Nn1c(-c2ccccc2)nc2ccccc2c1=O)c1ccc([N+](=O)[O-])cc1	95.4% (inactive)
Cc1cccc(-c2noc(-c3ccc(F)cc3)n2)c1	152% (active)
Cc1ccc(C(=O)NNC(=O)c2cccs2)cc1	130% (active)
c1ccc(CN2CCC(N=C3NN=C(c4ccc5c(c4)OCCO5)CS3)CC2)cc1	114% (inactive)
Nc1ccc(SCCN2C(=O)c3ccccc3C2=O)cc1	129% (active)
CCc1nnc(NC(=O)c2cccc(S(=O)(=O)N(C)c3ccc(OC)cc3)c2)s1	86.1% (inactive)
COc1ccc(-c2csc(NC(=O)CCCc3cccs3)n2)cc1	91.3% (inactive)

SMILES	activation (% of control)
COc1cccc(-n2c(=O)c3c(C)c(C(=O)N(C)C)sc3n(CC(=O)NCCc3ccc(OC)c(OC)c3)c2=O)c1	97.9% (inactive)
COCCCNC(=O)Cn1cc(/C=C(\C#N)C(=O)N2CCN(c3ccccc3)CC2)c2ccccc21	96.8% (inactive)
O=C1CC(c2ccccc2)=NN1c1ccc([N+](=O)[O-])cc1	104% (inactive)
NC(=O)Cc1ccc2sc(-c3ccccc3)nc2c1	180% (active)
CCn1c(SCC(=O)N(C)C2CCS(=O)(=O)C2)nnc1-c1cccs1 (configuration not stated)	97.1% (inactive)
O=C(OCc1ccc(Br)cc1)c1cccc(-c2nnc(-c3ccccc3)o2)c1	112% (inactive)
Cc1ccc(C(=O)OCc2nc(N)nc(Nc3ccccc3C)n2)cc1	96.8% (inactive)
CCOC(=O)c1sc(=NC(=O)/C=C/c2cccs2)n(C)c1C	140% (active)
NS(=O)(=O)c1ccc(CCNC(=O)CCCn2c(SCC(=O)N3CCCC3)nc3ccsc3c2=O)cc1	99.5% (inactive)
Cc1ccc([N+](=O)[O-])c(OCCCNCC(C)O)c1 (configuration not stated)	101% (inactive)
O=C(CSCc1ccc(Cl)cc1)N1CCCCC1	121% (inactive)
Cc1ccc2nc(-c3ccc(NC(=O)c4cccnc4)cc3)oc2c1	93.8% (inactive)
N#Cc1c(NC(=O)C2CCCO2)sc2c1CCCCC2 (configuration not stated)	139% (active)
CC(=O)Nc1ccc(OCC(=O)NCc2ccc(C)cc2)cc1	95.8% (inactive)
CC(C)(C)NC(=O)NC(=O)COC(=O)Cc1ccc(Cl)cc1Cl	103% (inactive)
N#Cc1c(NC(=O)C2CC(Cl)=CCC2C(=O)O)sc2c1CCCCC2 (configuration not stated)	103% (inactive)
CCOc1cccc(-n2nnnc2-c2ccc(OC)cc2)c1	93.4% (inactive)
CCc1nnc(NS(=O)(=O)c2ccc(NC(=S)NC(=O)c3cccs3)cc2)s1	109% (inactive)
O=C(CN1CCSCC1)N/N=C/c1ccc(Cl)cc1	107% (inactive)
CN(C)/C=C/C(=O)c1cnc2sccn2c1=O	105% (inactive)
Cc1[nH][nH]c(=O)c1C(c1ccc2c(c1)OCO2)c1c(C)[nH][nH]c1=O	101% (inactive)
COc1cc(SC)ccc1C(=O)NCCOc1ccccc1Cl	141% (active)
COc1ccc(-c2csc(Cc3nc(O)cs3)n2)cc1	221% (active)
Cc1[nH]n(-c2ccc(Cl)cc2)c(=O)c1/C=N/n1c(C)nc2ccccc2c1=O	99.3% (inactive)
CCCc1cc(-c2nc(-c3ccc(C)cc3)cs2)ccn1	99.8% (inactive)
COc1ccc(C(=O)Nc2ccc(S(=O)(=O)Nc3onc(C)c3C)cc2)cc1OC	104% (inactive)

SMILES	activation (% of control)
Cc1nc(C)c(-c2csc(NCCc3ccccc3)n2)s1	102% (inactive)
NS(=O)(=O)c1ccc(NC(=S)Nc2ccc(Br)c(Cl)c2)cc1	94.5% (inactive)
O=C(/C=C/c1cccs1)NCc1cccnc1	101% (inactive)
N#Cc1c(NC(=O)CCCl)sc2c1CCCCC2	101% (inactive)
Cc1ccc(C(=O)CNc2ccc(F)cc2)cc1	111% (inactive)
NC(=O)c1ccc(CN2CCC(Cc3ccccc3)CC2)cc1	98.6% (inactive)
CN(c1ccc(C(=O)NCc2ccccn2)cc1)S(C)(=O)=O	106% (inactive)
N#C/C(=C1\CCCN1)c1nc(-c2ccccc2)cs1	105% (inactive)
Fc1ccc2c(c1)C(c1cccnc1)=NNC(c1cccs1)=N2	103% (inactive)
O=C(Nc1ccn(Cc2ccccc2F)n1)c1ccc(COc2ccc(Cl)cc2Cl)o1	105% (inactive)
COc1ccc2nc(Nc3nc(-c4ccncc4)cs3)sc2c1	140% (active)
COc1ccc2nc(SCc3ccccc3)nc(C)c2c1	188% (active)
CC1(C)CC(N(Cc2ccccc2)C(=O)Cc2ccccc2)CCO1 (configuration not stated)	89.7% (inactive)
COc1cccc(C(=O)NNC(=O)c2ccccc2Br)c1	98.2% (inactive)
O=C(Oc1cccc(NC2=NS(=O)(=O)c3ccccc32)c1)c1ccncc1	92.7% (inactive)
O=C(NCc1ccccc1)C1=C[C@@H](c2ccc(C(F)(F)F)cc2)C[C@@H](OCc2ccc(CO)cc2)O1	106% (inactive)
CC1=C(C(=O)N(C)C)C(c2ccccc2OC(F)F)NC(=O)N1 (configuration not stated)	104% (inactive)
Cc1cc(=O)oc(C)c1C(=O)N1CCCCC1	104% (inactive)
COC(=O)c1c(C)[nH]c(C(=O)/C=C/c2ccc(Cl)cc2)c1C	98.9% (inactive)
CNC(=O)/C(C#N)=C/c1c(F)cccc1Cl	82.9% (inactive)
Cn1c(=O)c2c(nc(N3CCCCCC3)n2CC(=O)c2ccc(Br)cc2)n(C)c1=O	94.8% (inactive)
NS(=O)(=O)c1ccc(Nc2nc(-c3ccccc3)cs2)cc1	131% (active)
C#CCSc1nnc(-c2sc3ccccc3c2Cl)o1	140% (active)
Cc1ccc(NC(=O)Cn2c(=O)n(CCC(=O)NC3CCN(Cc4ccccc4)CC3)c(=O)c3ccccc32)cc1	101% (inactive)
